This is an account of results in PubChem BioAssay.

The test system of assay [1] is XIP peptide (Xip251-270) binding. The experiment in a line: XIP fragment 251-270 binding compounds – biochemical, small-molecule microarray, fluorescence 635/667 nm, 0.1 µg/mL protein, primary screen (AID 1182). Particulars: fluorescent protein binding, 635 nm, higher = more signal, called active from +8 up or from −8 down.
The next assay has as its system XIP peptide (Xip251-270). In words: compounds binding XIP fragment 251-270 – biochemical, small-molecule microarray, fluorescence 635/667 nm, 0.5 µg/mL protein, primary screen (AID 1183). Particulars: fluorescence 635 nm, higher = more signal.
Assay [2] in a line: blood-stage malaria parasite viability loss – strain 3D7, DAPI fluorescence, 100 nL, primary screen (AID 1184).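 Further: parasites grown inside human red blood cells in medium with human serum.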 Particulars: P. falciparum 3D7 growth, 3 d, higher = more signal.
Assay [3] has as its target Homeobox protein Hox-A13 (Mus musculus) (UniProt Q62424). The experiment in a line: disruptors of Hoxa13 oligonucleotide interaction – biochemical, fluorescence polarization, labeled oligonucleotide, primary screen (AID 1185). Particulars: Hoxa13:DNA binding, 15 min, higher = more signal, called active from +8 up or from −8 down. (Polarisation of emitted light reports the rotation of a fluorescent probe.)

Calls of active or inactive are those of the source.

Homeobox protein Hox-A13 (Mus musculus), sequence (Q62424 whole entry, looked up): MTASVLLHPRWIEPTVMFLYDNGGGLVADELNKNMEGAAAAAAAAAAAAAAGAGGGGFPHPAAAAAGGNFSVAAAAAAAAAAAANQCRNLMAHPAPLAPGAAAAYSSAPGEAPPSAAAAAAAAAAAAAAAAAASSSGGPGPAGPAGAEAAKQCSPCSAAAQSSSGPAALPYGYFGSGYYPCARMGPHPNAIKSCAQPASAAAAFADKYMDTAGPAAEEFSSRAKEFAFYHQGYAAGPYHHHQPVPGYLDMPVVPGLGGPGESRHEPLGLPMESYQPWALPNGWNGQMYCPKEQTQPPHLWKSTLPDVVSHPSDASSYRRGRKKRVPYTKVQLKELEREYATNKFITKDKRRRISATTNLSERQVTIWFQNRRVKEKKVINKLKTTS

As for `COC(=O)CC=C[C@@H](C)[C@@H](C=NOC[C@H]1O[C@H](c2ccccc2)C=C[C@@H]1Oc1ccc(OC)cc1)NS(=O)(=O)c1ccc(C)cc1`, the composite z-score is -0.0195 (inactive) in assay [1] and -0.827 in the assay with XIP peptide (Xip251-270). For the same compound, the z-score is -0.683 in assay [2] and -2.52 (inactive) in assay [3].

As for `COC(=O)[C@@H]1CC[C@H](C)[C@@H](c2ccc(C)cc2)N1C(=O)c1ccc(C=NO[C@H](C)c2cn([C@H](CO)Cc3ccccc3)nn2)cc1`, the composite z-score in assay [1] was -0.402 (inactive); in the assay on XIP peptide (Xip251-270), 0.658. Moreover, the z-score in assay [2] was -1.76; in assay [3] it was -5.94 (inactive).

For the compound `C[C@H]1CC[C@H]2C(=O)OC(CO)CN2[C@@H]1c1ccc(Br)cc1` (stereo partly drawn), the composite z-score in assay [1] was 0.201 (inactive); in the assay on XIP peptide (Xip251-270), 0.115. In addition, the z-score was -0.296 in assay [2] and -0.52 (inactive) in assay [3].

Take `CCCNC(=O)OC[C@H]1O[C@H](CCON=C(C)C)C=C[C@@H]1Oc1ccc(OC)cc1`: the composite z-score is 0.771 (inactive) in assay [1] and 0.219 in the assay on XIP peptide (Xip251-270). Besides, the z-score is 1.07 in assay [2] and 0.928 (inactive) in assay [3].

For `O=C1[C@H]2[C@H]3[C@H](O)[C@H](O)CC(=NO[C@@H]4O[C@H](CO)[C@@H](O)[C@H](O)[C@H]4O)[C@H]3CC[C@H]2C(=O)N1c1cccc(Oc2ccccc2)c1`, the values for the composite z-score (in assay [1]; in the assay with XIP peptide (Xip251-270)) were -0.373 (inactive) and 0.538, respectively. The z-score in assay [2] is -0.418; in assay [3], -1.68 (inactive).

In the case of `CO[C@H]1COC(=O)CCC[C@@H](C)[C@H](OC)COC(=O)[C@@H]2CCCN2C(=O)CC=C[C@@H]1C`, the composite z-score is 0.0072 (inactive) in assay [1] and 0.497 in the assay with XIP peptide (Xip251-270). Besides, the z-score in assay [2] is -0.74; in assay [3] it was -0.0208 (inactive).

Regarding `Cn1c(=O)n2n(c1=O)[C@H]1[C@H](O)[C@@H]3O[C@@H]3C(=O)[C@H]1CC2`, the results for the composite z-score (in assay [1]; with XIP peptide (Xip251-270)) were 0.151 (inactive) and 0.186, respectively. Besides, the z-score in assay [2] was 0.551; in assay [3], 0.336 (inactive).

Take `COC(=O)[C@@H]1CC[C@H](C)[C@@H](c2ccc(C)cc2)N1C(=O)c1ccc(C=NOCC[C@@H]2C=C[C@H](OC(C)=O)[C@@H](COC(C)=O)O2)cc1`: the composite z-score in assay [1] is -0.425 (inactive); with XIP peptide (Xip251-270), 0.484. Further, the z-score was -0.316 in assay [2] and -5.26 (inactive) in assay [3].

On to `CCc1cc2c(nc1CC)CCN(CCC(C)=NO[C@@H](C)c1cn([C@H](CO)Cc3ccccc3)nn1)C2`, for which the composite z-score in assay [1] was 0.444 (inactive); with XIP peptide (Xip251-270), 0.704. The z-score is -1.72 in assay [2] and -6.65 (inactive) in assay [3].

In the case of `CC1O[C@H]2C3=C(C(=O)[C@@H]4O[C@@H]4[C@H]3O)[C@@H]1C1[C@@H](C)OC=C3[C@H](O)C4O[C@@H]4C(=NOCc4ccccc4)[C@]312` (stereo partly drawn), the composite z-score in assay [1] was -0.319 (inactive); in the assay on XIP peptide (Xip251-270), 0.563. In addition, the figures for the z-score in assay [2] and in assay [3] were -0.352 and -1.93 (inactive), respectively.

Regarding `O=C1C[C@@H](O)[C@@H](O)[C@@H]2[C@@H]3C(=O)N(C[C@@H]4CCCO4)C(=O)[C@@H]3CC[C@H]12`, the composite z-score was 0.195 (inactive) in assay [1] and 0.156 in the assay with XIP peptide (Xip251-270). The z-score in assay [2] was 0.116; in assay [3], 0.195 (inactive).

For the compound `CCOC(=O)[C@H](Cc1ccccc1)NC(=O)CCC1CC(OC(=O)NCCc2ccc(F)cc2)CC2(CCCC(COC(=O)NCCOC)O2)O1` (stereo partly drawn), the composite z-score in assay [1] was 1.99 (inactive); in the assay on XIP peptide (Xip251-270) it was 0.0681. Also, the z-score was -0.218 in assay [2] and -6.28 (inactive) in assay [3].

In the case of `CCCNC(=O)OC[C@H]1O[C@H](CCON=Cc2ccc(C(=O)N3[C@H](c4ccc(C)cc4)[C@@H](C)CC[C@H]3C(=O)OC)cc2)C=C[C@@H]1Oc1ccc(OC)cc1`, the composite z-score in assay [1] is 0.236 (inactive); in the assay with XIP peptide (Xip251-270), 0.257. Moreover, the values for the z-score in assay [2] and in assay [3] were -2.3 and -2.32 (inactive), respectively.

`CO[C@@H]1COC(=O)[C@H](CCSC)NC(=O)CC=C[C@@H](C)COC(=O)[C@H](C)NC(=O)CC=C[C@H]1C`: the composite z-score in assay [1] was -0.665 (inactive); with XIP peptide (Xip251-270) it was 0.909. Further, the z-score in assay [2] is -0.131; in assay [3], -0.042 (inactive).

In the case of `COc1ccc(O[C@H]2C=C[C@@H](c3ccccc3)O[C@@H]2CON=CC[C@@H]2C=C[C@H](OC(C)=O)[C@@H](COC(C)=O)O2)cc1`, the composite z-score in assay [1] is 0.21 (inactive); in the assay on XIP peptide (Xip251-270), -0.104. The results for the z-score in assay [2] and in assay [3] were -0.483 and -4.06 (inactive), respectively.

For the compound `C#CCCCON=C1C[C@@H](O)[C@@H](O)[C@@H]2[C@@H]3C(=O)N(c4cccc(Oc5ccccc5)c4)C(=O)[C@@H]3CC[C@H]12`, the composite z-score in assay [1] was 0.332 (inactive); with XIP peptide (Xip251-270), 0.507. Also, the z-score in assay [2] is 0.63; in assay [3], 0.303 (inactive).

As to `C[C@@H]1NC(=O)[C@@H](C)COC(=O)[C@H](C)NC(=O)[C@@H](C)COC1=O`, the values for the composite z-score (in assay [1]; in the assay with XIP peptide (Xip251-270)) were -0.287 (inactive) and 0.158, respectively. Besides, the figures for the z-score in assay [2] and in assay [3] were -1.46 and 0.969 (inactive), respectively.

As for `O=C(NN=C1C[C@@H](O)[C@@H](O)[C@@H]2[C@@H]3C(=O)N(C4CCCCC4)C(=O)[C@@H]3CC[C@H]12)OCc1ccccc1`, the figures for the composite z-score (in assay [1]; in the assay with XIP peptide (Xip251-270)) were -0.142 (inactive) and 0.109, respectively. In addition, the z-score in assay [2] was -0.0276; in assay [3], -5.03 (inactive).

With `CCC1=NOC(CCC2CC(OC(=O)NCc3cccc4c3OCO4)CC3(CCCC(COC(=O)NCCc4ccccc4OC)O3)O2)C1` (stereo not drawn), the composite z-score is 1.87 (inactive) in assay [1] and 0.357 in the assay with XIP peptide (Xip251-270). Besides, the z-score in assay [2] is -0.95; in assay [3], -6.1 (inactive).

For the compound `Cc1ccc(S(=O)(=O)OC[C@H]2CN3[C@H](c4ccc(Br)cc4)[C@@H](C)CC[C@H]3C(=O)O2)cc1`, the values for the composite z-score (in assay [1]; in the assay on XIP peptide (Xip251-270)) were 0.225 (inactive) and 0.564, respectively. Besides, the z-score in assay [2] was 0.565; in assay [3] it was -5.13 (inactive).

For `CCN1C(=O)[C@H]2[C@H]3[C@H](O)[C@H](O)CC(=O)[C@@H]3CC[C@H]2C1=O`, the composite z-score is 0.221 (inactive) in assay [1] and 0.488 with XIP peptide (Xip251-270). For the same compound, the z-score was 1.51 in assay [2] and 0.202 (inactive) in assay [3].

For `C[C@@H](c1ccccc1)N1C(=O)[C@H]2[C@H]3[C@H](O)[C@H](O)CC(=NO[C@@H]4O[C@H](CO)[C@@H](O)[C@H](O)[C@H]4O)[C@H]3CC[C@H]2C1=O`, the values for the composite z-score (in assay [1]; with XIP peptide (Xip251-270)) were -0.0033 (inactive) and 0.216, respectively. Further, the values for the z-score in assay [2] and in assay [3] were -0.648 and -0.285 (inactive), respectively.
